Changes are numbered by the printed parent chain.

Holding throughout (experiment): PBM; 200 nM protein, PBS
Conditions in all cases: dsDNA, one strand shown

Experiment [1] deals with CRX (Homo sapiens, UniProt O43186 26-111).
The target in experiment [2] is PITX2 (Homo sapiens, UniProt Q99697 72-157).
Experiment [3] concerns the target CRX (Homo sapiens, UniProt O43186 26-111, R41L).
Experiment [4] concerns the target CRX (Homo sapiens, UniProt O43186 26-111, E42D).
The target of experiment [5] is T1, NKX2-4 (Homo sapiens, UniProt Q9H2Z4 175-261, P217L).
T1 sequence: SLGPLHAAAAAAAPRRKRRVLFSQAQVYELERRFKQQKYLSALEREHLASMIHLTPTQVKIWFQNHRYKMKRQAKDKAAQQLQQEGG

In experiment [6] the target is HOXB9 (Homo sapiens, UniProt P17482 171-250, T197M).
In experiment [7] the target is T2, NKX2-4 (Homo sapiens, UniProt Q9H2Z4 175-261, T231S).
T2 sequence: T1 sequence with L43P, T57S

The target in experiment [8] is T3, NKX2-4 (Homo sapiens, UniProt Q9H2Z4 175-261).
T3 sequence: T1 sequence with L43P

The target of experiment [9] is HOXB9 (Homo sapiens, UniProt P17482 171-250).
Experiment [10] has as its target T4, NKX2-4 (Homo sapiens, UniProt Q9H2Z4 175-261, R246Q).
T4 sequence: T1 sequence with L43P, R72Q

In experiment [11] the target is HOXB9 (Homo sapiens, UniProt P17482 171-250, R186Q).
Experiment [12] addresses HOXA4 (Homo sapiens, UniProt Q00056 201-287, W262R).
Experiment [13] has as its target HOXC9 (Homo sapiens, UniProt P31274 178-260, K195R).
Experiment [14] addresses HOXA4 (Homo sapiens, UniProt Q00056 201-287, R217L).
Experiment [15] deals with HOXC9 (Homo sapiens, UniProt P31274 178-260).
Experiment [16] deals with MSX2 (Homo sapiens, UniProt P35548 130-214, R199I).
Experiment [17] deals with HOXC9 (Homo sapiens, UniProt P31274 178-260, R193K).
Experiment [18] deals with HOXA4 (Homo sapiens, UniProt Q00056 201-287).
For experiment [19], the target named is MSX2 (Homo sapiens, UniProt P35548 130-214).
Experiment [20] concerns the target HOXC9 (Homo sapiens, UniProt P31274 178-260, R222W).
Experiment [21] concerns the target MSX2 (Homo sapiens, UniProt P35548 130-214, F161Y).
Experiment [22] addresses HOXA4 (Homo sapiens, UniProt Q00056 201-287, W262F).

Sequence of CRX (Homo sapiens, UniProt O43186 26-111, R41L) (O43186 26-111 R41L): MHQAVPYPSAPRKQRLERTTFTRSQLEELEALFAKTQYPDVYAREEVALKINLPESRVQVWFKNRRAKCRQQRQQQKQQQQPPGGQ
Sequence of CRX (Homo sapiens, UniProt O43186 26-111) (O43186 26-111): as the sequence (O43186 26-111 R41L) above, with L16R counted along it
Sequence of CRX (Homo sapiens, UniProt O43186 26-111, E42D) (O43186 26-111 E42D): as the sequence (O43186 26-111 R41L) above, with L16R, E17D counted along it
Sequence of HOXA4 (Homo sapiens, UniProt Q00056 201-287) (Q00056 201-287): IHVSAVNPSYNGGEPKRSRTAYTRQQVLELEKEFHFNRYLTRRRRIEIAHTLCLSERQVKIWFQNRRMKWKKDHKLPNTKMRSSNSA
Sequence of HOXC9 (Homo sapiens, UniProt P31274 178-260, R193K) (P31274 178-260 R193K): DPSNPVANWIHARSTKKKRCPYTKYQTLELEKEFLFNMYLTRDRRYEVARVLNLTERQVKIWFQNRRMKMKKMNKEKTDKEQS
Sequence of MSX2 (Homo sapiens, UniProt P35548 130-214, F161Y) (P35548 130-214 F161Y): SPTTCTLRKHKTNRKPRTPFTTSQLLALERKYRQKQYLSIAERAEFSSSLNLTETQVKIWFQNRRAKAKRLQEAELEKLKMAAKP
Sequence of HOXB9 (Homo sapiens, UniProt P17482 171-250, T197M) (P17482 171-250 T197M): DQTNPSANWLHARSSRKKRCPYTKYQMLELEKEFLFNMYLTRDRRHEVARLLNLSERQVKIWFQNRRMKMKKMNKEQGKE
Sequence of HOXC9 (Homo sapiens, UniProt P31274 178-260, R222W) (P31274 178-260 R222W): as the sequence (P31274 178-260 R193K) above, with K16R, R45W counted along it
Sequence of HOXB9 (Homo sapiens, UniProt P17482 171-250) (P17482 171-250): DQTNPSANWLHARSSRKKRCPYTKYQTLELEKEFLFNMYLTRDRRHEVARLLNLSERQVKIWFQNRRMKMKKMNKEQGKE
Sequence of MSX2 (Homo sapiens, UniProt P35548 130-214, R199I) (P35548 130-214 R199I): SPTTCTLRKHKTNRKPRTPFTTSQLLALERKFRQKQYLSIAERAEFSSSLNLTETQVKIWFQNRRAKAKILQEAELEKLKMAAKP
Sequence of HOXC9 (Homo sapiens, UniProt P31274 178-260, K195R) (P31274 178-260 K195R): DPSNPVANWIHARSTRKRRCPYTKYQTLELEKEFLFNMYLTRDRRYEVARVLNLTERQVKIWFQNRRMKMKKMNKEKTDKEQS
Sequence of HOXA4 (Homo sapiens, UniProt Q00056 201-287, W262F) (Q00056 201-287 W262F): as the sequence (Q00056 201-287) above, with W62F counted along it
Sequence of MSX2 (Homo sapiens, UniProt P35548 130-214) (P35548 130-214): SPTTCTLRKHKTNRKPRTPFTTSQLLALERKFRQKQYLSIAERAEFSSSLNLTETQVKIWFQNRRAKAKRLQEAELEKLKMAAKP
Sequence of HOXA4 (Homo sapiens, UniProt Q00056 201-287, R217L) (Q00056 201-287 R217L): as the sequence (Q00056 201-287) above, with R17L counted along it
Sequence of HOXB9 (Homo sapiens, UniProt P17482 171-250, R186Q) (P17482 171-250 R186Q): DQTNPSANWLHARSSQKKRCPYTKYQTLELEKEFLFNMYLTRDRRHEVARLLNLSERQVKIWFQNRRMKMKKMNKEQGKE
Sequence of HOXA4 (Homo sapiens, UniProt Q00056 201-287, W262R) (Q00056 201-287 W262R): as the sequence (Q00056 201-287) above, with W62R counted along it
Sequence of HOXC9 (Homo sapiens, UniProt P31274 178-260) (P31274 178-260): as the sequence (P31274 178-260 R193K) above, with K16R counted along it

Take AGATTAAC: the binding signal was 12.9 upbm affinity estimate (log intensity, higher = more binding, comparable within an allelic series) in experiment [1]; 12.7 upbm affinity estimate (log intensity, higher = more binding, comparable within an allelic series) in [2]; 12.6 upbm affinity estimate (log intensity, higher = more binding, comparable within an allelic series) in experiment [3].

On to GTAATCCA, for which the binding signal was 12.9 upbm affinity estimate (log intensity, higher = more binding, comparable within an allelic series) in [1]; 12.9 upbm affinity estimate (log intensity, higher = more binding, comparable within an allelic series) in [2]; 12.7 upbm affinity estimate (log intensity, higher = more binding, comparable within an allelic series) in [3].

With AGATTAGG, the binding signal is 12.7 upbm affinity estimate (log intensity, higher = more binding, comparable within an allelic series) in experiment [1]; 12.3 upbm affinity estimate (log intensity, higher = more binding, comparable within an allelic series) in experiment [2]; 12.2 upbm affinity estimate (log intensity, higher = more binding, comparable within an allelic series) in experiment [3].

For the sequence ACTGCAGT, the binding signal in experiment [1] was 8.23 upbm affinity estimate (log intensity, higher = more binding, comparable within an allelic series); in experiment [4], 8.32 upbm affinity estimate (log intensity, higher = more binding, comparable within an allelic series); in experiment [3], 8.4 upbm affinity estimate (log intensity, higher = more binding, comparable within an allelic series).

With GGGCTTAA, the binding signal in experiment [1] was 12.7 upbm affinity estimate (log intensity, higher = more binding, comparable within an allelic series); in experiment [2], 12.7 upbm affinity estimate (log intensity, higher = more binding, comparable within an allelic series); in experiment [3] it was 12.1 upbm affinity estimate (log intensity, higher = more binding, comparable within an allelic series).

For the sequence GAATAAAC, the binding signal in experiment [1] is 10 upbm affinity estimate (log intensity, higher = more binding, comparable within an allelic series); in experiment [4] it was 9.83 upbm affinity estimate (log intensity, higher = more binding, comparable within an allelic series); in experiment [3], 9.51 upbm affinity estimate (log intensity, higher = more binding, comparable within an allelic series).

As for CGAACCTC, the binding signal in experiment [1] was 8.5 upbm affinity estimate (log intensity, higher = more binding, comparable within an allelic series); in experiment [4] it was 8.36 upbm affinity estimate (log intensity, higher = more binding, comparable within an allelic series); in [3], 8.33 upbm affinity estimate (log intensity, higher = more binding, comparable within an allelic series).

Turning to CACTAATC, the binding signal in [1] was 12.8 upbm affinity estimate (log intensity, higher = more binding, comparable within an allelic series); in experiment [4], 12.6 upbm affinity estimate (log intensity, higher = more binding, comparable within an allelic series); in experiment [3] it was 12 upbm affinity estimate (log intensity, higher = more binding, comparable within an allelic series).

For CTTAAGCC, the binding signal in [1] is 12.7 upbm affinity estimate (log intensity, higher = more binding, comparable within an allelic series); in experiment [3], 11.9 upbm affinity estimate (log intensity, higher = more binding, comparable within an allelic series).

Regarding CCGATCAG, the binding signal is 9.74 upbm affinity estimate (log intensity, higher = more binding, comparable within an allelic series) in experiment [1]; 9.63 upbm affinity estimate (log intensity, higher = more binding, comparable within an allelic series) in experiment [4]; 9.48 upbm affinity estimate (log intensity, higher = more binding, comparable within an allelic series) in [3].

Take GGGAGACA: the binding signal was 8.13 upbm affinity estimate (log intensity, higher = more binding, comparable within an allelic series) in experiment [1]; 8.2 upbm affinity estimate (log intensity, higher = more binding, comparable within an allelic series) in [4]; 8.26 upbm affinity estimate (log intensity, higher = more binding, comparable within an allelic series) in experiment [3].

Take AGAGGGCC: the binding signal was 11.7 upbm affinity estimate (log intensity, higher = more binding, comparable within an allelic series) in experiment [5]; 8.51 upbm affinity estimate (log intensity, higher = more binding, comparable within an allelic series) in experiment [6]; 12 upbm affinity estimate (log intensity, higher = more binding, comparable within an allelic series) in [7]; 11.7 upbm affinity estimate (log intensity, higher = more binding, comparable within an allelic series) in experiment [8]; 8.69 upbm affinity estimate (log intensity, higher = more binding, comparable within an allelic series) in [9]; 11.9 upbm affinity estimate (log intensity, higher = more binding, comparable within an allelic series) in [10]. Further, the binding signal in [11] is 8.57 upbm affinity estimate (log intensity, higher = more binding, comparable within an allelic series).

Consider GCGACCGC, for which the binding signal in experiment [5] was 9.58 upbm affinity estimate (log intensity, higher = more binding, comparable within an allelic series); in experiment [12], 9.61 upbm affinity estimate (log intensity, higher = more binding, comparable within an allelic series); in experiment [13], 9.65 upbm affinity estimate (log intensity, higher = more binding, comparable within an allelic series); in [7] it was 9.41 upbm affinity estimate (log intensity, higher = more binding, comparable within an allelic series); in experiment [8], 9.53 upbm affinity estimate (log intensity, higher = more binding, comparable within an allelic series); in experiment [14], 9.65 upbm affinity estimate (log intensity, higher = more binding, comparable within an allelic series). Further, the binding signal in experiment [15] was 9.71 upbm affinity estimate (log intensity, higher = more binding, comparable within an allelic series); in [16], 9.49 upbm affinity estimate (log intensity, higher = more binding, comparable within an allelic series); in experiment [17] it was 9.6 upbm affinity estimate (log intensity, higher = more binding, comparable within an allelic series); in experiment [18] it was 9.86 upbm affinity estimate (log intensity, higher = more binding, comparable within an allelic series); in experiment [19], 9.38 upbm affinity estimate (log intensity, higher = more binding, comparable within an allelic series); in experiment [10], 9.69 upbm affinity estimate (log intensity, higher = more binding, comparable within an allelic series). Also, the binding signal is 9.64 upbm affinity estimate (log intensity, higher = more binding, comparable within an allelic series) in experiment [20]; 9.56 upbm affinity estimate (log intensity, higher = more binding, comparable within an allelic series) in experiment [21]; 9.79 upbm affinity estimate (log intensity, higher = more binding, comparable within an allelic series) in experiment [22].
